Data published in PubChem BioAssay (NCI).
About 79,000 compounds went through this panel and 15% of them were active in at least one assay; those are over-represented in the sample as a whole. Active and inactive are the calls of the source. Rule as the data show it: active = growth inhibition above about 70%; inactive = the rest.

What was measured:
[1] = NCI Yeast Anticancer Drug Screen. Data for the wt1 strain (AID 149);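 also: 0% = growth of vehicle-treated wt1 cultures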; details: S. cerevisiae wt1 strain (SPY 50644) growth inhibition, active compounds read high
Procedure, shortened: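 Using yeast strain wt1, compound-induced growth inhibition was determined against vehicle-treated cultures.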

[2] = NCI Yeast Anticancer Drug Screen. Data for the rad50EPP+ strain (AID 151);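 also: 0% = growth of vehicle-treated control cultures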; details: S. cerevisiae rad50 mutant strain, active compounds read high
Procedure, shortened: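 Compounds were applied to the rad50EPP+ yeast strain, which bears a defined DNA repair alteration, and growth inhibition was determined relative to vehicle-treated cultures.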

[3] = NCI Yeast Anticancer Drug Screen. Data for the mgt1 strain (AID 153); details: S. cerevisiae mgt1 mutant growth inhibition, active compounds read high
Procedure, shortened: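 Strain: mgt1 yeast, one of a set carrying defined DNA damage repair or cell cycle control alterations. Compound-treated growth compared with vehicle.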

[4] = NCI Yeast Anticancer Drug Screen. Data for the rad50 strain (AID 155);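 also: 0% = growth of vehicle-only cultures of the same strain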; details: S. cerevisiae rad50 strain growth inhibition, active compounds read high
Procedure, shortened: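 Relative growth inhibition (compound vs vehicle) was measured in yeast with a defined repair-gene alteration.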

[5] = NCI Yeast Anticancer Drug Screen. Data for the mec2-1 strain (AID 157); details: S. cerevisiae mec2-1 strain, active compounds read high
Procedure, shortened: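 Strain: mec2-1 (DNA repair/cell cycle alteration). Compound exposure, then growth measured; inhibition expressed relative to vehicle.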

[6] = NCI Yeast Anticancer Drug Screen. Data for the rad14 strain (AID 159);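 also: 0% = growth of vehicle-treated control cultures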; details: S. cerevisiae rad14 strain growth inhibition, active compounds read high
Procedure, shortened: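 Screen for anticancer potential: a yeast strain altered in DNA damage repair is grown with compound, and reduced growth is quantified against vehicle controls.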

[7] = NCI Yeast Anticancer Drug Screen. Data for the sgs1 mgt1 strain (AID 161);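 also: 0% = growth of cultures given vehicle only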; details: S. cerevisiae sgs1 mgt1 strain, active compounds read high
Procedure, shortened: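 Test agents were incubated with a DNA-repair-mutant yeast strain. Growth was then read and compared against vehicle-treated controls.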

[8] = NCI Yeast Anticancer Drug Screen. Data for the CLN2oe strain (AID 163);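 also: 0% = growth of vehicle-only control cultures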; details: S. cerevisiae CLN2oe strain, active compounds read high
Procedure, shortened: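 Growth of a genetically modified yeast strain is measured after compound exposure and compared with cultures given vehicle alone.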

[9] = NCI Yeast Anticancer Drug Screen. Data for the cln2 rad14 strain (AID 165);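 also: 0% = growth equal to vehicle treated cultures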; details: S. cerevisiae cln2 rad14 strain, active compounds read high
Procedure, shortened: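 Compounds are applied to the cln2 rad14 yeast strain, and growth is then compared with that of vehicle-treated cultures to give inhibition.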

[10] = NCI Yeast Anticancer Drug Screen. Data for the bub3 strain (AID 167); details: S. cerevisiae bub3 mutant strain, active compounds read high
Procedure, shortened: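 Screening used yeast with an engineered genetic alteration affecting cell cycle control. Compound-exposed cultures were compared with vehicle cultures, and reduced growth was taken as inhibition.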

[11] = NCI Yeast Anticancer Drug Screen. Data for the wt2 strain (AID 169);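 also: 0% = growth of vehicle-treated yeast cultures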; details: S. cerevisiae wt2 strain growth inhibition, active compounds read high
Procedure, shortened: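 This strain belongs to a panel of yeast strains with defined genetic alterations in DNA damage repair or cell cycle control. Compounds are applied, and growth inhibition is measured against vehicle-treated cultures.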

[12] = NCI Yeast Anticancer Drug Screen. Data for the mlh1 strain (AID 171);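 also: 0% = growth of vehicle-treated control cultures of the same strain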; details: S. cerevisiae mlh1 strain growth inhibition, active compounds read high
Procedure, shortened: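 Growth of the mutant yeast strain after compound exposure, expressed as inhibition relative to vehicle-only controls.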

[13] = NCI Yeast Anticancer Drug Screen. Data for the sgs1 strain (AID 173);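 also: 0% = growth of vehicle-only control cultures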; details: S. cerevisiae sgs1 mutant, active compounds read high
Procedure, shortened: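 Growth of a yeast strain bearing a defined genetic alteration is measured after compound treatment. Inhibition is expressed relative to vehicle-only controls.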

[14] = NCI Yeast Anticancer Drug Screen. Data for the mlh1 rad18 strain (AID 175); details: S. cerevisiae mlh1 rad18 strain growth inhibition, active compounds read high
Procedure, shortened: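 Read-out is yeast growth inhibition, calculated against vehicle-only controls. The compound was applied to a strain engineered with DNA damage repair alterations.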

[15] = NCI Yeast Anticancer Drug Screen. Data for the rad18 strain (AID 177); details: S. cerevisiae rad18 mutant growth inhibition, active compounds read high
Procedure, shortened: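 Growth of the mutant yeast strain after compound exposure, normalised to vehicle-only cultures.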

[16] = NCI Yeast Anticancer Drug Screen. Data for the rad52 strain (AID 147);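 also: 0% = growth of vehicle-treated control cultures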; details: S. cerevisiae rad52 mutant growth inhibition, active compounds read high
Procedure, shortened: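 Compounds are applied to a genetically defined yeast strain lacking normal DNA damage repair, and inhibition of growth is expressed relative to cultures given vehicle only.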

[17] = at 5.0 µM (retest, dose inferred, filed as 0.5)
[18] = at 50.0 µM (retest, dose inferred, filed as 5.0)

Measured: growth inhibition

O=C1C=CC(=Nc2cccc3c2-c2ccccc2C3=O)O1
active: [1]; at 33.0 µM 99% | [1]; at 100.0 µM 99% | [2]; at 33.0 µM 89% | [2]; at 100.0 µM 97% | [3]; at 11.0 µM 71% | [3]; at 33.0 µM 99% | [3]; at 100.0 µM 99% | [4]; at 11.0 µM 79% | [4]; at 33.0 µM 98% | [4]; [18] 99% | [4]; at 50.0 µM 99.5% | [4]; at 100.0 µM 97% | [5]; at 11.0 µM 75% | [5]; at 33.0 µM 99% | [5]; [18] 99% | [5]; at 50.0 µM 99.5% | [5]; at 100.0 µM 99% | [6]; at 11.0 µM 94% | [6]; at 33.0 µM 99% | [6]; at 100.0 µM 98% | [7]; [18] 99% | [7]; at 50.0 µM 99.6% | [8]; at 33.0 µM 99% | [8]; at 100.0 µM 98% | [9]; [18] 99% | [9]; at 50.0 µM 98.7% | [10]; at 11.0 µM 72% | [10]; at 33.0 µM 97% | [10]; [18] 99% | [10]; at 50.0 µM 99.7% | [10]; at 100.0 µM 98% | [11]; at 11.0 µM 79% | [11]; at 33.0 µM 99% | [11]; at 100.0 µM 99% | [12]; at 11.0 µM 84% | [12]; at 33.0 µM 99% | [12]; at 100.0 µM 99% | [13]; at 11.0 µM 83% | [13]; at 33.0 µM 99% | [13]; at 100.0 µM 99% | [14]; [18] 99% | [14]; at 50.0 µM 85% | [15]; at 11.0 µM 83% | [15]; at 33.0 µM 99% | [15]; at 100.0 µM 98%
inactive: [1]; at 1.2 µM -2% | [1]; at 3.7 µM 8% | [1]; at 11.0 µM 42% | [2]; at 1.2 µM 4% | [2]; at 3.7 µM 24% | [2]; at 11.0 µM 61% | [3]; at 1.2 µM 1% | [3]; at 3.7 µM 17% | [4]; at 1.2 µM 3% | [4]; at 3.7 µM 19% | [4]; [17] 26% | [5]; at 1.2 µM 6% | [5]; at 3.7 µM 23% | [5]; [17] 36% | [6]; at 1.2 µM 5% | [6]; at 3.7 µM 18% | [7]; [17] 36% | [8]; at 1.2 µM -3% | [8]; at 3.7 µM 5% | [8]; at 11.0 µM 60% | [9]; [17] 14% | [10]; at 1.2 µM -7% | [10]; at 3.7 µM 0% | [10]; [17] 14% | [11]; at 1.2 µM -3% | [11]; at 3.7 µM 12% | [12]; at 1.2 µM 7% | [12]; at 3.7 µM 18% | [13]; at 1.2 µM 7% | [13]; at 3.7 µM 25% | [14]; [17] 28% | [15]; at 1.2 µM 8% | [15]; at 3.7 µM 23%

COC(=O)C1CCCCC1C(=O)Nc1ccccc1 (stereo not drawn)
active: [10]; at 50.0 µM 74.2%
inactive: [16]; at 1.2 µM 0% | [16]; at 3.7 µM 1% | [16]; at 11.0 µM 1% | [16]; at 33.0 µM 1% | [16]; at 100.0 µM -2% | [2]; at 1.2 µM -3% | [2]; at 3.7 µM -1% | [2]; at 11.0 µM -1% | [2]; at 33.0 µM -6% | [2]; at 100.0 µM 0% | [3]; at 1.2 µM 0% | [3]; at 3.7 µM -1% | [3]; at 11.0 µM 1% | [3]; at 33.0 µM -1% | [3]; at 100.0 µM -32% | [4]; at 1.2 µM -3% | [4]; at 3.7 µM -1% | [4]; [17] 10% | [4]; at 11.0 µM 0% | [4]; at 33.0 µM 0% | [4]; [18] 2% | [4]; at 50.0 µM 20.8% | [4]; at 100.0 µM -3% | [5]; at 1.2 µM -3% | [5]; at 3.7 µM -3% | [5]; [17] 0% | [5]; at 11.0 µM -2% | [5]; at 33.0 µM -4% | [5]; [18] -2% | [5]; at 50.0 µM 10.8% | [5]; at 100.0 µM -1% | [6]; at 1.2 µM -2% | [6]; at 3.7 µM -3% | [6]; at 11.0 µM -2% | [6]; at 33.0 µM -1% | [6]; at 100.0 µM -3% | [8]; at 1.2 µM -3% | [8]; at 3.7 µM -1% | [8]; at 11.0 µM -4% | [8]; at 33.0 µM -3% | [8]; at 100.0 µM -1% | [9]; [17] -2% | [9]; [18] 6% | [9]; at 50.0 µM 62.5% | [10]; at 1.2 µM -10% | [10]; at 3.7 µM -10% | [10]; [17] -7% | [10]; at 11.0 µM -12% | [10]; at 33.0 µM -12% | [10]; [18] -9% | [10]; at 100.0 µM -11% | [11]; at 1.2 µM -2% | [11]; at 3.7 µM -1% | [11]; at 11.0 µM -2% | [11]; at 33.0 µM -4% | [11]; at 100.0 µM -1% | [12]; at 1.2 µM 0% | [12]; at 3.7 µM 0% | [12]; at 11.0 µM 2% | [12]; at 33.0 µM 2% | [12]; at 100.0 µM 2% | [13]; at 1.2 µM -2% | [13]; at 3.7 µM -2% | [13]; at 11.0 µM 0% | [13]; at 33.0 µM 0% | [13]; at 100.0 µM 1% | [14]; [17] -3% | [14]; [18] -2% | [14]; at 50.0 µM 25.6% | [15]; at 1.2 µM -2% | [15]; at 3.7 µM -1% | [15]; at 11.0 µM -2% | [15]; at 33.0 µM -3% | [15]; at 100.0 µM -1%
